# Measurements reported in PubChem BioAssay (NCI).
# This is part of a sample that, as a whole, favours compounds with a hit. Of some 83,000 tested, about 20% had one in any assay.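 Single-dose data. Exposure time 48 hours. Values below 10 considered active.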 Unmarked numbers belong to inactive results. Activity calls are given as the source filed them.
# How the values were obtained:
# Assay in all cases: NCI-60 one-dose screen, 48 h (100 = growth as untreated, 0 = no growth, -100 = all killed)
# Conditions in all cases: 10 µM unless noted
# DU-145 prostate = system: DU-145 prostate
# K-562 leukemia = system: K-562 leukemia
# MALME-3M melanoma = system: MALME-3M melanoma
# MDA-MB-231 breast = system: MDA-MB-231 breast
# RXF 393 renal = system: RXF 393 renal
# SF-268 CNS = system: SF-268 CNS
# SF-295 CNS = system: SF-295 CNS
# SF-539 CNS = system: SF-539 CNS
# M14 melanoma = system: M14 melanoma
# HCT-15 colon = system: HCT-15 colon
# HT29 colon = system: HT29 colon
# SNB-75 CNS = system: SNB-75 CNS
# SNB-19 CNS = system: SNB-19 CNS
# U251 CNS = system: U251 CNS
# PC-3 prostate = system: PC-3 prostate
# SK-MEL-5 melanoma = system: SK-MEL-5 melanoma
# LOX IMVI melanoma = system: LOX IMVI melanoma
# SK-MEL-28 melanoma = system: SK-MEL-28 melanoma
SMILES,growth (DU-145 prostate),growth (K-562 leukemia),growth (MALME-3M melanoma),growth (MDA-MB-231 breast),growth (RXF 393 renal),growth (SF-268 CNS),growth (SF-295 CNS),growth (SF-539 CNS),growth (M14 melanoma),growth (HCT-15 colon),growth (HT29 colon),growth (SNB-75 CNS),growth (SNB-19 CNS),growth (U251 CNS),growth (PC-3 prostate),growth (SK-MEL-5 melanoma),growth (LOX IMVI melanoma),growth (SK-MEL-28 melanoma)
Cn1c(=O)c2c(ncn2CCC(=O)Nc2ccc(F)cc2)n(C)c1=O,105%,96%,114%,102%,115%,103%,105%,96.9%,97.8%,106%,94%,91.5%,102%,98.4%,80.9%,111%,97.9%,114%
COc1ccc(/C=C/C(=O)NCC(C)O)cc1 (configuration not stated),103%,122%,101%,100%,90.7%,94%,99.7%,92.8%,101%,102%,95.1%,84.7%,109%,95.8%,94.5%,101%,97.2%,102%
Fc1ccc(Nc2nc(Nc3ccc(-c4nc5ccccc5[nH]4)cc3)nc(N3CCCC3)n2)cc1,93.3%,-38.8% (active),85.7%,61.6%,77.8%,91.2%,90.9%,81.6%,-58.3% (active),-8.99% (active),36.1%,65.4%,103%,55.8%,33.8%,87%,3.18% (active),47.7%
COC(=O)[C@]12CC[C@@H](C)[C@H](C)[C@@H]1C1=CC[C@@H]3[C@@](C)(CC#N)C4=C(C[C@@]3(C)[C@]1(C)CC2)OC[C@]4(C)C=O,5.07% (active),5.97% (active),-16.9% (active),-8.99% (active),-85.1% (active),3.69% (active),-30.6% (active),-38.4% (active),-1.53% (active),0.689% (active),-20.7% (active),19.3%,8.5% (active),-45.7% (active),9.95% (active),-89% (active),-99% (active),-19.6% (active)
CCCCCCCC(=O)SCC/C=C/[C@@H]1CC(=O)NCc2cccc(n2)CN(Cc2ccc(Cl)cc2)CC(=O)N[C@@H](C(C)C)C(=O)O1,20.6%,9.09% (active),25.1%,-1.33% (active),-20.4% (active),18%,-68.2% (active),14.7%,8.96% (active),20.7%,-2.23% (active),18.6%,15.3%,-48.2% (active),9.67% (active),-84.6% (active),-61.5% (active),
Clc1ccc(Cn2cc(-c3nc4ccc(Br)nc4n3Cc3ccc(Cl)cc3)c3cccnc32)cc1,105%,78.9%,92.4%,53.1%,83%,89.2%,83.9%,86%,89.8%,87.2%,96.3%,64.1%,89.2%,94.8%,65.7%,74.3%,85.4%,
O=C1CNCCN1,107%,101%,104%,97.9%,98.5%,107%,97.4%,95.8%,105%,100%,100%,92.6%,104%,104%,96.5%,101%,98.5%,105%
COC(=O)[C@]12CC[C@@H](C)[C@H](C)[C@@H]1C1=CC[C@@H]3[C@@]4(C)C[C@@H](OC(C)=O)[C@H](O)[C@@](C)(COC(C)=O)[C@@H]4[C@H](O)C[C@@]3(C)[C@]1(C)CC2,-91.9% (active),-10.7% (active),-70.5% (active),-68% (active),-79.2% (active),-71.9% (active),-91.8% (active),-85.1% (active),-73.3% (active),-79.4% (active),-84.1% (active),-81.1% (active),-82.6% (active),-94.2% (active),-95.1% (active),-99.9% (active),-100% (active),-88.3% (active)
